This passage reports Potency and outcome results from PubChem BioAssay (NCATS).

Results filed as inconclusive are left out. Where a call stands in place of a potency, no number is given. Activity calls are given as the source filed them. Unless noted, calls come from the whole dose curve; as a rule, active = well fitted curve in the direction sought with a large enough effect; inconclusive = small, poorly fitted or top-dose-only effect, or another doubt; inactive = no such curve, though single readings can be large; an effect the other way counts as inactive or inconclusive.

In assay [1] the target is Protein phosphatase 1D (Homo sapiens) (UniProt O15297). The assay can be described thus: RapidFire Mass Spectrometry qHTS Assay for Modulators of WT P53-Induced Phosphatase 1 (WIP1) (AID 1347424).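 Note: amount of dephosphorylated VEPPL-S-QETFS peptide product formed by WIP1.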 Note: potency is the fitted concentration of half-maximal effect. The essentials: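 10 nM WIP1 preincubated with compounds 1 hr at room temperature in pH 7.5 Tris buffer with 30 mM MgCl2, 1 mM TCEP; 2 uM VEPPL-pS-QETFS phosphopeptide for 5 min, formic acid quench; dephosphorylated product quantified by RapidFire MS against labelled standard.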
Sequence of Protein phosphatase 1D (Homo sapiens) (O15297 whole entry, looked up): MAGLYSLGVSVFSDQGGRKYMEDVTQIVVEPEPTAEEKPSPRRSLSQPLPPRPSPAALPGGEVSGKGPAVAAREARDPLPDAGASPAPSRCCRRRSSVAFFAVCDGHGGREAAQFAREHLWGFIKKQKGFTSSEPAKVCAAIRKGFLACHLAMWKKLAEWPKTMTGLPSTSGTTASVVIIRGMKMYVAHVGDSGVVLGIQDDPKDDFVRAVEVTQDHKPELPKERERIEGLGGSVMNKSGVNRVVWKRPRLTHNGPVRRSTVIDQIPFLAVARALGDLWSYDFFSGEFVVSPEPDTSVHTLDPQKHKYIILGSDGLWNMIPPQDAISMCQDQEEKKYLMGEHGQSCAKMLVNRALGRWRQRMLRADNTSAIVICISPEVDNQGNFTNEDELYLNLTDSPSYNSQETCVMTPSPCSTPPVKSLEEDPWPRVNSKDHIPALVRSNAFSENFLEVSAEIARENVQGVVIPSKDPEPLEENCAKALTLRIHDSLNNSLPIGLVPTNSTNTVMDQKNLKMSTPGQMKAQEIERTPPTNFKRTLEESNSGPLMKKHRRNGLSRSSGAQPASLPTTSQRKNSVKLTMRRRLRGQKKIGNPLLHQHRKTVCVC
(qHTS replaces the single test concentration by a dilution series.)

Assay [2] shares this target. Put plainly: Rhodamine-PBP qHTS Assay for Modulators of WT P53-Induced Phosphatase 1 (WIP1) (AID 1347425). The method in brief:
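Read-out: Rhodamine-PBP fluorescence (ex 525/em 598 nm) for released Pi, read each minute for 11 min after adding 10 uM VEPPL-pS-QETFS; signal taken as f1 minus pre-substrate f0. Enzyme 5 nM WIP1 with 1 hr room-temperature compound preincubation.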

Assay [3] addresses Calcium and integrin-binding protein 1 (Homo sapiens) (UniProt Q99828). Put plainly: Primary qHTS for Identification of Calcium Integrin Binding Protein 1 (CIB1) Competitor (AID 1508620). Note: top concentration of the series differs between compounds. The essentials: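 Fluorescence polarization competition: GST-tagged CIB1 (1 uM final) preincubated with compound 15 min at room temperature, then FITC-labelled alphaIIb peptide (100 nM final) added. After 15 min at room temperature, polarization read at Ex 480/Em 540.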

Assay [4] is described as follows: Primary qHTS for small molecule stabilizers of the endoplasmic reticulum resident proteome: Secreted ER Calcium Modulated Protein (SERCaMP) assay (AID 1508630). Note: potency is the fitted concentration of half-maximal effect. The essentials:
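GLuc-SERCaMP-expressing SH-SY5Y cells, pretreated 16 h with compound, are challenged with thapsigargin to empty ER calcium stores; after 4 h, coelenterazine is added directly to the medium and luminescence is imaged.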

Assay [5] can be described thus: A High-Content qHTS Against Drug Library for the Identification of Small Molecules that Inhibit DYT1 Early Onset Primary Dystonia-Associated Cell Pathology (AID 1645839; calls by dose curve; note: series mostly up to about 46 µM). The essentials: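 Flp-In T-REx 293 cells with tetracycline-inducible EGFP-delE hTOR1A (WT EGFP-hTOR1A as reference), 800 cells/well; compound added with tetracycline, 48 h at 37 C. Fixed, permeabilized cells imaged; %pathology (punctate TorsinA) primary, cell count counterscreen.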

Assay [6] is described as follows: Validation qHTS assay for inhibitors of Activation Induced Cytidine Deaminase (AID): UDG Counterscreen signal (AID 1347427). The essentials:
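Counterscreen read of UDG activity (2 U/mL, 4/3x) in the FRET deamination format with AID (1 uM, 4/3x), DJC20/DJC23 substrates (250 nM, 4x), 4 h at room temperature. NaOH stop, fluorescence at 560 ex/665 em.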

Assay [7] can be described thus: Primary qHTS for inhibitors of La Crosse Virus (LACV) - induced cell death in SH-SY5Y cells (AID 1508616). Note: potency is the fitted concentration of half-maximal effect. The method in brief: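 Protection against LACV-induced cell death is scored in SH-SY5Y cells exposed to compounds and virus (0.01 MOI) for 6 days. Data normalized to virus-infected DMSO wells and virus-free DMSO wells.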

Sequence of Calcium and integrin-binding protein 1 (Homo sapiens) (Q99828 whole entry, looked up): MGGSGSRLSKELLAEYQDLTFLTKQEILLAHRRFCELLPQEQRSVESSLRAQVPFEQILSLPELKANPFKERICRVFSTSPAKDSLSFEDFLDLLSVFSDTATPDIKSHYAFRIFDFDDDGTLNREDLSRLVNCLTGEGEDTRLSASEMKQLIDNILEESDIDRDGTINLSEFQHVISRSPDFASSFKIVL

`O=c1c(-c2ccccc2)c1-c1ccccc1`: the Potency result in assay [1], in assay [3] and in assay [4] was “inactive” throughout. In addition, the call in assay [2] was inactive.

For `CCN(CCCCOC(=O)c1ccc(OC)c(OC)c1)C(C)Cc1ccc(OC)cc1` (stereo not given), the Potency result in assay [1], in assay [3], in assay [4] and in assay [5] was “inactive” throughout. In assay [2], the compound was classed as inactive.

On to `CC1(C)OC[C@@H](COC(=O)CCc2ccc(OC[C@@H](O)CNCCNC(=O)N3CCOCC3)cc2)O1`, for which the Potency entry in assay [1], in assay [4] and in assay [5] was “inactive” in each case. For the same compound, in assay [2], the result was inactive.

On to `CC[C@H](C)C(=O)O[C@H]1CCC=C2C=C[C@H](C)[C@H](CC[C@@H]3C[C@@H](O)CC(=O)O3)[C@H]21`, for which, in assay [6], the outcome was inactive. The Potency entry in assay [7] was “inactive”. In addition, the Potency in assay [4] was 2 µM (active).

For the compound `O=C(O)c1cc2cc(Cc3cccnc3)ccc2o1`, the result in assay [6] was inactive. Moreover, the Potency entry in assay [4] is “inactive”.

As for `CC1(C)CCC(NC(=O)[C@@H](N)CCC(=O)O)CC1`, the outcome in assay [6] was inactive. Also, the Potency entry in assay [7] and in assay [4] was “inactive” in each case.

On to `CCC(=O)c1c(O)cc(O)cc1O`, for which, in assay [2], the compound was called inactive. Also, the Potency entry in assay [7], in assay [3] and in assay [4] was “inactive” each time.

For the compound `CCCCCCc1ccc(O)cc1O`, the Potency result in assay [1], in assay [7] and in assay [3] was “inactive” each time.

For `C1CCc2nnnn2CC1`, the compound was classed as inactive in assay [6]. Also, the Potency result in assay [7] and in assay [4] was “inactive” throughout.

Turning to `O=C1CCC(c2ccc(-n3ccnc3)cc2)=NN1`, the call in assay [6] was inactive. Also, the Potency result in assay [7] and in assay [4] was “inactive” in each case.

Consider `COc1cc(C=C2CCC/C(=C\c3ccc(O)c(OC)c3)C2=O)ccc1O`, for which the Potency result in assay [1] and in assay [7] was “inactive” throughout.

Take `COc1cc2c(cc1O)CC[C@@H]1[C@@H]2CC[C@]2(C)[C@@H](O)CC[C@@H]12`: the compound was called inactive in assay [6]. In addition, the Potency in assay [7] is 0.631 µM (active). In assay [4], the Potency result was “inactive”.

As for `CC(C)(C)CC(C)(C)c1ccc(O)c(Cc2ccc(Cl)cc2Cl)c1`, the Potency entry in assay [1], in assay [7], in assay [3] and in assay [4] was “inactive” throughout.

Take `N[C@@H](Cc1cnc[nH]1)C(=O)O`: the outcome in assay [6] was inactive. Besides, the Potency entry in assay [4] is “inactive”.

Regarding `CC(=O)O[C@H]1C[C@@H]2CC[C@@H]3[C@H](CC[C@@]4(C)[C@H]3C[C@H]([N+]3(C)CCCCC3)[C@@H]4OC(C)=O)[C@@]2(C)C[C@@H]1[N+]1(C)CCCCC1`, the result in assay [6] was inactive. The Potency result in assay [7] and in assay [4] was “inactive” each time.

Consider `COC(=O)[C@H]1[C@H]2C[C@H]3c4[nH]c5ccccc5c4CCN3C[C@H]2CC[C@@H]1O`, for which, in assay [6], the compound was classed as inactive. Further, the Potency result in assay [7] and in assay [4] was “inactive” in each case.

On to `CN(C)/N=N/c1nc[nH]c1C(N)=O`, for which the call in assay [2] was inactive. Also, the Potency entry in assay [7], in assay [4] and in assay [5] was “inactive” in each case.

`C[C@@H]1C(=O)NC2=Nc3cccc(Cl)c3CN21`: the outcome in assay [6] was inactive. Also, the Potency result in assay [7] was “inactive”.

As to `C/C=C(/C(=C/C)c1ccc(O)cc1)c1ccc(O)cc1`, the Potency entry in assay [7], in assay [3] and in assay [4] was “inactive” throughout.

`CC(C)=CCC1C(=O)N(c2ccccc2)N(c2ccccc2)C1=O`: the Potency entry in assay [7] and in assay [4] was “inactive” throughout.

Turning to `Oc1ccc(Cl)cc1Sc1cc(Cl)ccc1O`, the Potency in assay [1] was 31.6 µM (active). Also, the Potency entry in assay [7] and in assay [4] was “inactive” in each case.

With `CC1(C)O[C@@H]2C[C@H]3[C@@H]4C[C@H](F)C5=CC(=O)CC[C@]5(C)[C@H]4[C@@H](O)C[C@]3(C)[C@]2(C(=O)CO)O1`, the Potency entry in assay [1], in assay [4] and in assay [5] was “inactive” in each case. Besides, in assay [2], the compound was classed as inactive.

For the compound `Nc1cc(Cl)c(NC2=NCCN2)c(Cl)c1`, the result in assay [6] was inactive. Further, the Potency result in assay [7] and in assay [4] was “inactive” throughout.

Consider `CCC(NC(C)C)C(O)c1ccc(O)c(O)c1` (stereo not given), for which, in assay [6], the call was inactive. In addition, in assay [4], the Potency entry is “inactive”.

On to `Oc1c(Cl)cc(Cl)cc1Sc1cc(Cl)cc(Cl)c1O`, for which, in assay [1], the Potency is 12.6 µM (active). In addition, the Potency result in assay [7], in assay [3] and in assay [4] was “inactive” each time.

As to `O=C(Nc1ccc(Oc2ccc(Cl)cc2)c(Cl)c1)c1cc(I)cc(I)c1O`, the Potency result in assay [1] and in assay [7] was “inactive” in each case.

`N[C@H](CO)C(=O)O`: the compound was classed as inactive in assay [6]. For the same compound, the Potency result in assay [7] and in assay [4] was “inactive” each time.

Regarding `CC(C)C[C@H]1C(=O)N2CCC[C@H]2[C@]2(O)O[C@](NC(=O)[C@@H]3C=C4c5cccc6[nH]c(Br)c(c56)C[C@H]4N(C)C3)(C(C)C)C(=O)N12`, the result in assay [6] was inactive. In addition, the Potency result in assay [7] is “inactive”.

With `C[C@]12CC[C@@H]3c4ccc(O)cc4CC[C@H]3[C@@H]1CC[C@@H]2O`, the result in assay [6] was inactive. For the same compound, the Potency entry in assay [7] and in assay [4] was “inactive” in each case.

`CC/C(=C(/CC)c1ccc(O)cc1)c1ccc(O)cc1`: the Potency in assay [1] was 15.8 µM (active). In addition, the Potency entry in assay [4] is “inactive”.

With `CCCn1c(=O)[nH]c(=O)c2[nH]cnc21`, the call in assay [6] was inactive. Besides, the Potency result in assay [7] and in assay [4] was “inactive” throughout.

With `CCCC1O[C@@H]2C[C@H]3[C@@H]4CCC5=CC(=O)C=C[C@]5(C)[C@H]4[C@@H](O)C[C@]3(C)[C@]2(C(=O)CO)O1` (stereo not given in full), the outcome in assay [6] was inactive. Moreover, the Potency result in assay [7] and in assay [4] was “inactive” in each case.

Regarding `CC(C)COC(=O)OCN1C(=O)CN(CCN2CC(=O)N(COC(=O)OCC(C)C)C(=O)C2)CC1=O`, the compound was classed as inactive in assay [6]. Also, the Potency entry in assay [7] and in assay [4] was “inactive” each time.

Regarding `COc1cc(NS(C)(=O)=O)ccc1Nc1c2ccccc2nc2ccccc12`, the Potency result in assay [4] is “inactive”.

On to `CN1C2CCC1CC(OC(=O)c1c[nH]c3ccccc13)C2` (stereo not given), for which, in assay [6], the result was inactive.

On to `CNCCC=C1c2ccccc2CCc2ccccc21`, for which the call in assay [6] was inactive. Further, the Potency entry in assay [4] is “inactive”.

For `C[N+]1(CCCCC[N+]2(C)CCCC2)CCCC1`, the compound was called inactive in assay [6]. Further, the Potency result in assay [7] and in assay [4] was “inactive” in each case.

For the compound `Cc1c(C(N)=O)cc([N+](=O)[O-])cc1[N+](=O)[O-]`, the result in assay [2] was inactive. Besides, the Potency entry in assay [3], in assay [4] and in assay [5] was “inactive” in each case.

Consider `CNCCC(Oc1ccccc1C)c1ccccc1` (stereo not given), for which the result in assay [6] was inactive. The Potency entry in assay [7] and in assay [4] was “inactive” each time.

Consider `CC(CCc1ccccc1)NCC(O)c1ccc(O)c(C(N)=O)c1` (stereo not given), for which the compound was classed as inactive in assay [6]. Moreover, the Potency entry in assay [7] was “inactive”.
